Test results published in the supplement of paper PMC10981050.
“And” between values parts separate entries of the source, which are not always exact repeats. Equal entries are not always repeated. Structures can show the parent of a compound that is named as a salt.

Experiments:
Experiment in all cases: cell viability relative to vehicle control; higher = less cytotoxic
Settings in all cases: 10 µM
K562 = test system: K562
Procedure, shortened: (§1)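 CRISPR-edited mutant clones and isogenic wild-type clones from four leukaemia lines were screened against Selleck bioactive, kinase and epigenetic probe libraries, with identity-inconsistent compounds excluded. Each compound was acoustically dispensed at a single 10 µM dose into 384-well plates holding 2000 cells in 50 µL medium per well. After 48 h the supernatant was removed and CellTiter-Glo luminescence was read. Viability was expressed as percent of the on-plate vehicle control and analysed in Genedata Screener.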

MARIMO = test system: MARIMO
Procedure, shortened: as §1

MOLM14 = test system: MOLM14
Procedure, shortened: as §1

OCI-AML2 = test system: OCI-AML2
Procedure, shortened: as §1

| Compound | cell viability (K562; SRSF2 genotype: SRSF2 P95H/wt) | cell viability (K562; SRSF2 genotype: SRSF2 wt/wt) [%] | cell viability (MARIMO; SRSF2 genotype: SRSF2 P95H/wt) [%] | cell viability (MARIMO; SRSF2 genotype: SRSF2 wt/wt) [%] | cell viability (MOLM14; SRSF2 genotype: SRSF2 P95H/wt) [%] | cell viability (MOLM14; SRSF2 genotype: SRSF2 wt/wt) [%] | cell viability (OCI-AML2; SRSF2 genotype: P95H/wt) [%] | cell viability (OCI-AML2; SRSF2 genotype: wt/wt) [%] |
| --- | --- | --- | --- | --- | --- | --- | --- | --- |
| O=C(O)C=C(CC(=O)O)C(=O)O [cis-Aconitic acid] | 109% and 108% | 101 | 102 | 113 | 102 | 103 | 97.9 | 106 |
| OCCOc1ccc(/C(=C(/CCCl)c2ccccc2)c2ccccc2)cc1 [Ospemifene] | 101% and 99.5% | 96.5 | 105 | 109 | 79.3 | 99.9 | 88.2 | 96.3 |
| Cc1ccc2nc(NC(=O)CSc3nc4c(c(=O)n3-c3ccccc3)SCC4)sc2c1 | 91.8% and 99.4% | 89.8 | 94 | 98.9 | 98.9 | 93.3 | 94.2 | 104 |
| Nc1nc(Cl)nc2c1ncn2[C@H]1C[C@H](O)[C@@H](CO)O1 [Cladribine] | 94.3% and 104% | 101 | 12.2 | 8.19 | 2.38 | 0.54 | 4.93 | 4.28 |
| C[C@H](CC(=O)C[C@@H](C)[C@H]1C[C@H](O)[C@@]2(C)C3=C(C(=O)C[C@]12C)[C@@]1(C)CCC(=O)C(C)(C)[C@@H]1C[C@@H]3O)C(=O)O [Ganoderic acid A] | 102% and 109% | 103 | 104 | 104 | 99.5 | 102 | 102 | 111 |
| O=c1c(-c2ccc(O)cc2)coc2cc(O)ccc12 [Daidzein] | 99.3% and 97.8% | 97.8 | 95.4 | 96.9 | 93.4 | 96.7 | 92.9 | 102 |
| CCC(C)(Oc1ccc(C2(c3ccc(OC(C)(CC)C(=O)O)cc3)CCCCC2)cc1)C(=O)O (stereo unspecified) [Clinofibrate] | 95.4% and 93.2% | 93.7 | 92.4 | 102 | 93.8 | 96.6 | 90.4 | 102 |
| C[C@H](NCc1ccc(OCc2cccc(F)c2)cc1)C(N)=O [Safinamide] | 101% and 109% | 107 | 103 | 105 | 98.7 | 106 | 104 | 106 |
| N[C@@H]1CN(c2c(F)cc3c(=O)c(C(=O)O)cn([C@@H]4C[C@@H]4F)c3c2Cl)CC12CC2 [Sitafloxacin hydrate] | 103% and 104% | 91.9 | 104 | 105 | 105 | 103 | 102 | 107 |
| COc1cccc(CCc2ccccc2OCC(CN(C)C)OC(=O)CCC(=O)O)c1 (stereo unspecified) [Sarpogrelate hydrochloride] | 90.3% and 96% | 92.4 | 84.3 | 89.3 | 88.1 | 102 | 96.9 | 100 |
| CN(N=O)C(=O)NC1C(O)OC(CO)C(O)C1O (stereo unspecified) [Streptozotocin (STZ)] | 103% | 105 | 98.3 | 104 | 97.2 | 103 | 100 | 107 |
| CC(=O)O[C@H]1CC(=O)OC(C)(C)[C@@H]2CC(=O)[C@]3(C)[C@H](CC[C@@]4(C)[C@@H](c5ccoc5)OC(=O)[C@H]5O[C@]543)[C@@]12C [Nomilin] | 101% and 95.9% | 97.8 | 87.1 | 105 | 99.2 | 104 | 94.8 | 101 |
| CN(CCOc1ccc(CC2SC(=O)NC2=O)cc1)c1ccccn1 (stereo unspecified) [Rosiglitazone maleate] | 98.8% and 97.5% | 96 | 102 | 110 | 101 | 103 | 91.5 | 107 |
| C[C@H]1COC2=C1C(=O)C(=O)c1c2ccc2c1CCCC2(C)C [Cryptotanshinone] | 32.1% and 18.5% | 47.8 | 60.3 | 76.1 | 58.6 | 69.2 | 42.7 | 46.5 |
| Cc1ccccc1C(C(=O)NC1CCCCC1)N(C(=O)Cn1ccnc1C)c1cccc(F)c1 (stereo unspecified) | 103% and 101% | 97.1 | 99.2 | 98.6 | 100 | 99.8 | 101 | 105 |
| COc1ccc(CCc2cc(OC)c(OC)c(OC)c2)cc1O [Erianin] | 10.3% and 30.2% | 25.3 | 6.09 | 6.67 | 1.16 | 1.16 | 1.03 | 2.9 |
| CCOC(=O)c1cc(O)c(O)c(O)c1 [Ethyl gallate] | 98.4% and 88.5% | 87.8 | 72.1 | 88.3 | 78.5 | 87.2 | 80.6 | 86.8 |
| C=C1CC23CCC4C(C)(C(=O)OC5OC(CO)C(O)C(O)C5O)CCCC4(C)C2CCC1(OC1OC(CO)C(O)C(OC2OC(CO)C(O)C(O)C2O)C1OC1OC(C)C(O)C(O)C1O)C3 (stereo unspecified) [Rebaudioside C] | 101% and 99.8% | 106 | 108 | 111 | 106 | 103 | 112 | 101 |
| O=c1n(CCCN2CCN(c3cccc(Cl)c3)CC2)nc2ccccn12 [Trazodone hydrochloride (Desyrel)] | 102% and 99.9% | 103 | 105 | 109 | 106 | 102 | 106 | 104 |
| CC12CCC(C1)C(C)(C)C2O (stereo unspecified) [Fenchyl Alcohol] | 105% and 94.5% | 91.5 | 89.9 | 100 | 96.4 | 96.6 | 91.5 | 89.1 |
| COCCc1ccc(OCC(O)CNC(C)C)cc1 (stereo unspecified) [Metoprolol tartrate] | 107% and 106% | 106 | 102 | 104 | 104 | 105 | 106 | 106 |

| Compound | cell viability (K562; SRSF2 genotype: SRSF2 P95H/wt) | cell viability (K562; SRSF2 genotype: SRSF2 wt/wt) [%] | cell viability (MARIMO; SRSF2 genotype: SRSF2 P95H/wt) [%] | cell viability (MARIMO; SRSF2 genotype: SRSF2 wt/wt) [%] | cell viability (MOLM14; SRSF2 genotype: SRSF2 P95H/wt) [%] | cell viability (MOLM14; SRSF2 genotype: SRSF2 wt/wt) [%] | cell viability (OCI-AML2; SRSF2 genotype: P95H/wt) [%] | cell viability (OCI-AML2; SRSF2 genotype: wt/wt) [%] |
| --- | --- | --- | --- | --- | --- | --- | --- | --- |
| CO/N=C(\C(=O)N[C@@H]1C(=O)N2C(C(=O)O)=C(CSC(=O)c3ccco3)CS[C@H]12)c1csc(N)n1 [Ceftiofur hydrochloride] | 98.4% and 82.1% | 83.7 | 89.1 | 93.9 | 91.5 | 93.5 | 93.4 | 95.4 |
| CCCC(=O)Nc1ccc(OCC(O)CNC(C)C)c(C(C)=O)c1 (stereo unspecified) [Acebutolol HCl] | 96.2% and 86.2% | 86.2 | 97.3 | 95.1 | 92.4 | 93.3 | 94.9 | 91.7 |
| O=C(NCc1ccccc1)c1csc(Nc2ccncn2)n1 [Thiazovivin] | 100% and 101% | 100 | 80.5 | 94.7 | 37.8 | 86.8 | 46 | 49.5 |
| COc1ccc(OC)c(C2C(C#N)=C(N)Oc3n[nH]c(-c4ccc5ccccc5c4)c32)c1 (stereo unspecified) | 104% and 111% | 105 | 98.9 | 99 | 98.7 | 102 | 105 | 106 |
| CNC(=O)c1ccccc1Nc1cc(Nc2ccc(N3CCOCC3)cc2OC)ncc1C(F)(F)F | 77.7% and 90% | 82.8 | 38.6 | 35.2 | 11.4 | 11.4 | 21.3 | 26.5 |
| Oc1ccc2c(c1)OCO2 [Sesamol] | 96.7% and 82% | 83.8 | 76.8 | 88.2 | 86.5 | 88 | 92 | 92.1 |
| Cc1c(O)c(=O)ccn1C [Deferiprone] | 96.7% and 92.2% | 93.6 | 90.6 | 102 | 87 | 93.9 | 90.5 | 96.3 |
| CC1(C)[C@@H](O)CC[C@]2(C)[C@H]3C(=O)C=C4[C@@H]5C[C@@](C)(C(=O)O)CC[C@]5(C)CC[C@@]4(C)[C@]3(C)CC[C@@H]12 [Enoxolone (Glycyrrhetin)] | 97.3% and 106% | 102 | 109 | 105 | 104 | 103 | 110 | 106 |
| COc1ncc(-c2cc(-c3ncc(CN4C[C@@H](C)O[C@@H](C)C4)o3)c3cn[nH]c3c2)cc1NS(C)(=O)=O | 53.5% and 58.5% | 61.2 | 42.6 | 37.1 | 23.5 | 27.3 | 13.1 | 25.8 |
| Nc1nc2n[nH]nc2c(=O)[nH]1 [Azaguanine-8] | 85.3% and 81.8% | 82.5 | 76.2 | 68.1 | 82.7 | 86.6 | 70.9 | 54.6 |
| Cc1cccc(Nc2nc(N[C@@H]3CCCC[C@@H]3N)ncc2C(N)=O)c1 | 50.9% and 56.3% | 63.7 | 47.4 | 44.7 | 22 | 20.7 | 4.23 | 14.4 |
| O=S(=O)(c1cccc2cnccc12)N1CCCNCC1 [Fasudil HCl (HA-1077)] | 97.2% and 90.4% | 94 | 81.6 | 92.8 | 75 | 94.4 | 70.3 | 75.3 |
| CCn1c(C(=O)N(C2CC2)C2CC2)cc2c3c(ncn3C)c(Nc3cc(C)n(C)n3)nc21 | 103% | 108 | 108 | 102 | 41.6 | 38.5 | 43 | 57.1 |
| COC(=O)C1=C(C)NC(C)=C(C(=O)OCCN(C)Cc2ccccc2)C1c1cccc([N+](=O)[O-])c1 (stereo unspecified) [Nicardipine HCl] | 79.8% and 89.1% | 80.5 | 81.8 | 91.3 | 87.9 | 81.1 | 85.8 | 85 |
| O=c1cc(-c2ccc(OC3OC(CO)C(O)C(O)C3O)cc2)oc2c(C3OC(CO)C(O)C(O)C3O)c(O)cc(O)c12 (stereo unspecified) [4'-O-Glucosylvitexin] | 97% and 102% | 101 | 97.3 | 91.7 | 99.6 | 99 | 97.4 | 96.8 |
| CCCCCCCCCC(C)O (stereo unspecified) [2-Undecanol] | 109% and 107% | 105 | 111 | 102 | 110 | 108 | 110 | 105 |
| CC(=O)[O-].[K+] [Potassium acetate] | 100% and 97.3% | 103 | 106 | 97.5 | 96.7 | 99.6 | 111 | 93.4 |
| CC(=O)O/N=C1\C(=O)N(Cc2cc(Cl)ccc2Cl)c2ccc(Cl)cc21 | 92% and 94.5% | 85.1 | 15.6 | 91.5 | 30.4 | 90.7 | 1.27 | 9.59 |
| Cc1c(Cn2c(C)nc3c(C(=O)O)cc(N4CCOCC4)cc32)cccc1C(F)(F)F | 104% and 97.4% | 108 | 105 | 105 | 83.2 | 89.7 | 92.7 | 95.2 |
| Nc1ncnc2c1ncn2[C@@H]1O[C@H](COP(=O)(O)O)[C@@H](O)[C@H]1O [5'-Adenylic acid] | 99.5% and 92.5% | 90.4 | 84 | 87.2 | 87.1 | 89.3 | 99.6 | 93.9 |
| O=c1[nH]nc2c3c(cccc13)N=C(CN1Cc3ccccc3C1)N2 | 69.4% and 77.8% | 66.3 | 93 | 108 | 74.5 | 65.6 | 69.7 | 86.2 |
